An excerpt weighted towards active compounds, which were near 19% of everything screened.
HepG2 viability = qHTS for Inhibitors of TGF-b: Cytotox Counterscreen. 0.76% of 410,000 active. HepG2 CAGA-GFP viability, ATP luminescence, 18 h. AID 588856, 2011. Potency, µM (highest dose often 46.1 µM), most hits filed as cytotoxic
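CellTiter-Glo luminescence gave cytotoxicity after 18 hours at 37 degrees C. The cells were HepG2 CAGA-GFP in 1% FBS DMEM, stimulated with 500 pg/mL TGF-beta after compound addition. %Activity was normalised to no-cell wells (complete cell-killing) and DMSO (no toxicity), and curves were fitted and classified.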
TGFb SMAD3 inh = qHTS for Inhibitors of TGF-b. Potency, µM (titrated, usually from 46.1 µM), actives largely listed as inhibitors. HepG2 CAGA-GFP TGF-b/SMAD3 reporter, GFP fluorescence, 18 h; TGF-beta stimulated, 500 pg/mL final. AID 588855, 2011. 1.2% of 410,000 active; also: nearly all actives have a fitted effect of over 65% in size
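HEPG2 CAGA-GFP reporter cells (1000/well, DMEM with 1% FBS) received compounds, then recombinant TGF-beta at 500 pg/mL final for 18 hours at 37 degrees C. Per-cell GFP summed per well was normalised to unstimulated and stimulated DMSO controls before curve fitting.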
TDP1 cell noCPT = qHTS for Inhibitors of human tyrosyl-DNA phosphodiesterase 1 (TDP1): qHTS in cells in absence of CPT | DT40 Tdp1-/- hTDP1 cells, no CPT, ATP luminescence, 48 h | Potency, µM (series often up to 46.2 µM), most hits filed as inhibitors | 15% of 420,000 active; also: nearly all actives have a fitted effect of over 55% in size
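Growth of hTDP1-complemented DT40 Tdp1-knockout cells is measured by ATP luminescence after at least 48 hr compound exposure at 37 °C, with DMSO substituting for the 20 nM CPT used in the parallel screen.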
TDP1 block = qHTS Assay for Inhibitors of Tyrosyl-DNA Phosphodiesterase (TDP1); recombinant TDP1, AlphaScreen DNA substrate cleavage; AID 485290, 2010; 0.28% of 350,000 active; Potency, µM (highest dose often 130 µM), usual class: inhibitors; also: nearly all actives have a fitted effect of over 40% in size
Target sequence (Q9NUW8 whole entry, looked up): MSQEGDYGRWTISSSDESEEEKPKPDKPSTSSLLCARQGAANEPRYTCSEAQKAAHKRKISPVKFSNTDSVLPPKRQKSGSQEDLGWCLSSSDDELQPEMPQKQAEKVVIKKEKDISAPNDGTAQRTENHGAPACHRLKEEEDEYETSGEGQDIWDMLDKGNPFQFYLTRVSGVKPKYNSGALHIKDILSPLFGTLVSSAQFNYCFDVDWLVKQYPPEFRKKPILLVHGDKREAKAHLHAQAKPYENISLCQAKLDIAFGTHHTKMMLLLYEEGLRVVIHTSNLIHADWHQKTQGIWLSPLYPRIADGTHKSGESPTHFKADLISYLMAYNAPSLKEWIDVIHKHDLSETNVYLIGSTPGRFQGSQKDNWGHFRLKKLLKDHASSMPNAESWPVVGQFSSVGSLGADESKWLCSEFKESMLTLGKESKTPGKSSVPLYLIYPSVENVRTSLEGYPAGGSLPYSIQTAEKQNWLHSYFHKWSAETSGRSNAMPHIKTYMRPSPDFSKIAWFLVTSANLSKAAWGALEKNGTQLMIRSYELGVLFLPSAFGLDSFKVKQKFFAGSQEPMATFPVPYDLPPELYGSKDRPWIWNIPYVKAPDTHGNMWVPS
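Signal: AlphaScreen proximity between streptavidin donor and anti-FITC acceptor beads on intact substrate. Reaction: Tdp1 1 nM, substrate 15 nM final, 5 min RT after 15 min compound preincubation.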
IL1B secr inh = qHTS for Inhibitors of Inflammasome Signaling: IL-1-beta AlphaLISA Primary Screen; THP-1 LPS/ATP IL-1B secretion, AlphaLISA, 16 h; stronger effect = lower value; activity change, % at 57.5 µM; 4.7% of 360,000 active; AID 743279, 2014; in the data active = activity change below about -50%; inconclusive = mostly about -30% to -49%
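Secreted IL-1B measured by AlphaLISA bead assay after 16 h compound exposure of THP-1 cells; compounds (final up to 57.5 uM) added 1 h before LPS (250 ng/mL) and ATP (1.25 mM) stimulation; lower signal means less secretion.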
TDP1 cell CPT = qHTS for Inhibitors of human tyrosyl-DNA phosphodiesterase 1 (TDP1): qHTS in cells in presence of CPT | chicken DT40 Tdp1-/-;hTDP1 cells + 20 nM CPT, ATP luminescence, 48 h | Potency, µM (top dose mostly 46.2 µM), actives largely listed as inhibitors | 12% of 420,000 active | AID 686979, 2013; also: nearly all actives have a fitted effect of over 55% in size
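Chicken DT40 Tdp1-/- cells stably complemented with human TDP1 were seeded at 400 cells/well in medium containing 20 nM camptothecin, exposed to pin-transferred compounds, and grown at 37 °C for at least 48 hr. Viability was read as ATP luminescence.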
Large screens that a line does not name were inactive. Unless noted, calls follow the shape of the dose curve; as a rule, active = well fitted curve in the direction sought with a large enough effect; inconclusive = small, poorly fitted or top-dose-only effect, or another doubt; inactive = no such curve, though single readings can be large; an effect the other way counts as inactive or inconclusive.

Cc1ccc(-c2cc(C(F)(F)F)n3ncc(C(=O)N4CCCc5ccccc54)c3n2)cc1	none
Cc1cc(O)c(C(c2cccc(F)c2)N2CCC(C)CC2)c(=O)n1Cc1ccco1 (stereo not given)	none (no result: IL1B secr inh)
O=C(NNC(=O)c1ccccc1Br)c1cnccn1	TGFb SMAD3 inh inconclusive, TDP1 cell noCPT inconclusive, TDP1 cell CPT 18µM
CCCn1c(CCNc2nc(-c3ccc(Cl)c([N+](=O)[O-])c3)cs2)nc2cc(Cl)c(Cl)cc21	none (no result: TDP1 block)
COc1ccc(S(=O)(=O)Nc2cccc(N(C)S(C)(=O)=O)c2)cc1C	TDP1 cell noCPT 21µM, TDP1 cell CPT 26µM
CCCCCCCCCCN1CCOCCOCCN(CCCCCCCCCC)CCOCCOCC1	none (no result: HepG2 viability, TGFb SMAD3 inh, TDP1 cell noCPT, IL1B secr inh, TDP1 cell CPT)
CCOc1ccc(NC(=O)Cn2cc(C(=O)c3ccccc3)c(=O)c3cc4c(cc32)OCCO4)cc1	none (no result: IL1B secr inh)
CCn1c(C)cc(/C=C2/SC(=S)N(CC(=O)O)C2=O)c1C	none
O=C(Nc1cccc(C(F)(F)F)c1)C1CCCN1S(=O)(=O)c1cccc2cccnc12 (stereo not given)	TDP1 cell noCPT 16µM, TDP1 cell CPT 23µM
NC(=S)N/N=C/c1ccc(-n2nncc2-c2ccc(Cl)cc2)cc1	TGFb SMAD3 inh inconclusive, TDP1 cell noCPT inconclusive, IL1B secr inh -70 (no result: TDP1 block)
Fc1cccc(NC(=S)NC2CCCCCCC2)c1	TGFb SMAD3 inh inconclusive, TDP1 cell noCPT inconclusive, IL1B secr inh inconclusive, TDP1 cell CPT 23µM
COc1cc2c3c(cccc3c1)C(=O)N(CCN1CCCC1)C2=O	TGFb SMAD3 inh 14µM, TDP1 cell noCPT 0.1µM, TDP1 cell CPT 0.037µM (no result: TDP1 block)
COc1ccc(NC(=O)CN2C(=O)NC(CC(C)C)C2=O)cc1S(=O)(=O)N1CCOCC1 (stereo not given)	TGFb SMAD3 inh inconclusive
CC(=O)Nc1nc2ccccc2n1CCOc1ccccc1Cl	TDP1 cell noCPT 14.6µM, TDP1 cell CPT inconclusive
COc1cc2c(C(=O)N(C)c3cc(Cl)ccc3OC)cn(CC(C)C)c(=O)c2cc1OC	TGFb SMAD3 inh inconclusive, TDP1 cell noCPT 8.2µM, TDP1 cell CPT 9.2µM (no result: IL1B secr inh)
COc1ccc(C(=O)NCC(c2ccco2)S(=O)(=O)c2cccs2)cc1OC (stereo not given)	TDP1 cell noCPT inconclusive, TDP1 cell CPT inconclusive (no result: IL1B secr inh)
COc1ccccc1Nc1nnc(C)c(=O)[nH]1	none
CCCNC(=O)C1CCC(Cn2c(=O)c3sccc3n(CC(=O)N(CC)CC)c2=O)CC1 (stereo not given)	none (no result: IL1B secr inh)
COc1ccc(NC(=O)c2cccc(N3C(=O)C4C5C=CC(C5)C4C3=O)c2)cc1Cl (stereo not given)	TDP1 cell noCPT 16.4µM, TDP1 cell CPT 23.1µM
CCNc1ccc(Br)cc(C(=O)/C=C/c2ccc3c(c2)OCO3)c1=O	TDP1 cell noCPT inconclusive, TDP1 cell CPT 29µM

From PubChem BioAssay
